Reference: PubChem BioAssay
Results filed as inconclusive are left out. The source made the active and inactive calls. Unless noted, no cut-off is given here; in the data, nearly all actives have AC50 up to about 26 µM.

Experiments:
[1] = viability loss in pontine glioma line – cell-based, SU-DIPG-XVII, MIPE5.0, CellTiter-Glo, qHTS, dose response (AID 1347060); settings: CellTiter-Glo ATP luminescence;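 note: cells exposed to compound for 48 hours before viability readout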
[2] = viability loss in pontine glioma line – cell-based, SU-DIPG-XIII, MIPE5.0, CellTiter-Glo, qHTS, dose response (AID 1347064; cut-off not given, nearly all actives have AC50 up to about 23 µM;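 note: cells exposed to compound for 48 hours before the viability read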); settings: CellTiter-Glo ATP luminescence
[3] = viability loss in pontine glioma line – cell-based, SU-DIPG-XXV, MIPE5.0, CellTiter-Glo, qHTS, dose response (AID 1347065); settings: CellTiter-Glo ATP luminescence;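 note: cells exposed to compound for 48 hours before ATP readout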
[4] = JHH-DIPG-1 glioma cell viability, MIPE5.0 library, CellTiter-Glo luminescence, qHTS (AID 1347067); settings: JHH-DIPG-1 glioma viability, CellTiter-Glo ATP luminescence;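 note: cells exposed to compound for 48 hours before readout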
[5] = growth inhibition of DIPG cells – cell-based, MIPE5.0 library, qHTS (AID 1347068; cut-off not given, nearly all actives have IC50 up to about 30 µM;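 for IC50: cells exposed to compound for 48 hours before viability readout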); settings: SU-DIPG-XXV viability
[6] = growth inhibition, single agent or in combination, cell-based, chromothripsis tumors, cisplatin or BGB combos (AID 1671449; in the data active = inhibition above about 80%;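 note: cells exposed for 96 hours; 0% = vehicle DMSO and 100% = killing by high DMSO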); settings: LFS_MB_P medulloblastoma cells
[7] = growth inhibition, single agent and combos, cell-based, chromothripsis tumors, cisplatin or BGB combos (AID 1671450; in the data active = inhibition above about 80%;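 note: cells exposed to compound for four days; 0% = vehicle DMSO and 100% = cell killing by high DMSO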); settings: HDN33 neuroblastoma cells, stronger effect = higher value
[8] = growth inhibition, single agents and combos, ICB984, cell-based, cisplatin or BGB combos, synergistic combos for chromothripsis tumors (AID 1671451; call rule not given here;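 note: cells exposed for 96 hours before readout; 0% = vehicle DMSO and 100% = killing by high DMSO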); settings: ICB984 medulloblastoma cells, drug combinations, stronger effect = higher value
[9] = growth inhibition, single agents and combos, LFS_MB_1R, cell-based, cisplatin or BGB combos, synergistic combos for chromothripsis tumors (AID 1671452; in the data active = inhibition above about 80%;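 note: cells exposed for 96 hours before readout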); settings: LFS_MB_1R medulloblastoma cells, stronger effect = higher value
[10] = growth inhibition, single agents and combos, HTB85, cell-based, BGB or cisplatin IC20 combos, synergistic combos for chromothripsis tumors (AID 1671453; in the data active = inhibition above about 80%;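 note: cells exposed for 96 hours before readout; 0% = vehicle DMSO and 100% = high DMSO killing control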); settings: HTB85 osteosarcoma cells, drug combinations, stronger effect = higher value
[11] = growth inhibition, single agents and combos, CRL2098, cell-based, BGB or cisplatin IC20 combos, synergistic combos for chromothripsis tumors (AID 1671454; in the data active = inhibition above about 80%;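 note: cells exposed for 96 h before readout; 0% = vehicle DMSO and 100% = killing by high DMSO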); settings: CRL2098 osteosarcoma cells, drug combinations, stronger effect = higher value
[12] = growth inhibition, single agents and combos, HD-MB03, cell-based, BGB or cisplatin IC20 combos, synergistic combos for chromothripsis tumors (AID 1671455; in the data active = inhibition above about 83%;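 note: 0% = vehicle DMSO and 100% = high DMSO as cytotoxic control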); settings: HD-MB03 medulloblastoma cells, stronger effect = higher value
[13] = growth inhibition, single agents and combos, UWB1.289, cell-based, BGB or cisplatin combos, synergistic combos for chromothripsis tumors (AID 1671456; in the data active = inhibition above about 80%;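 note: cells exposed to compound for four days; 0% = vehicle DMSO and 100% = killing by high DMSO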); settings: UWB1.289 ovarian carcinoma cells, stronger effect = higher value
[14] = growth inhibition, MDA-MB-436, cell-based, BGB or cisplatin combos, synergistic combos for chromothripsis tumors (AID 1671458; call rule not given here;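 note: cells exposed for 96 hours; 0% = vehicle DMSO and 100% = killing by high DMSO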); settings: MDA-MB-436 breast carcinoma growth inhibition, drug combinations, stronger effect = higher value
[15] = BT084 cell growth, single and combined drugs, ICGC_MB145, cisplatin and BGB IC40 combos (AID 1671461; in the data active = inhibition above about 80%;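 note: cells exposed to drugs for 96 hours; 0% = vehicle DMSO and 100% = high DMSO full killing control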); settings: BT084 medulloblastoma cells, drug combinations, stronger effect = higher value
[16] = RCMB18 cell growth, single agent and combined, cisplatin and BGB IC40 combos (AID 1671462; in the data active = inhibition above about 80%;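 note: cells exposed to compound for four days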); settings: RCMB18 medulloblastoma cells, stronger effect = higher value
[17] = CRL1545 cell growth, single agent and combined, cisplatin and BGB IC20 combos (AID 1671464; in the data active = inhibition above about 80%;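 note: cells exposed to compound for 96 hours before readout; 0% = vehicle DMSO and 100% = high DMSO killing control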); settings: CRL1545 osteosarcoma cells, stronger effect = higher value
[18] = viability loss with induced miR-34 in A549 – imaging, A549 dox-inducible miR-34, nuclei and caspase counts, primary screen (AID 1347080;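 active = compounds whose cell count with miR-34 switched on is under 0.7 times the count with it off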); settings: A549 miR-34 inducible, Hoechst nuclei count, 48 h
[19] = MELAS cybrid and Rieske KO viability enhancers – cell-based, MELAS cybrids, Rieske KO mouse fibroblasts, CellTiter-Glo, primary screen (AID 1508586;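 active = mean z-score across replicates of 1.96 or higher in either the MELAS or the Rieske mutant cell line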;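 note: z relative to plate mean and SD of compound and empty wells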); settings: low glucose
[20] = measured here: combination with BGB IC40, at 0.05 µM
[21] = measured here: with BGB IC20 combination, at 0.5 µM
[22] = measured here: with cisplatin IC20 combination, at 0.5 µM
[23] = measured here: combination with cisplatin, at 0.5 µM
[24] = stronger effect = lower value, cell number ratio, induced over uninduced
[25] = measured here: relative caspase fold change +Dox/-Dox
[26] = measured here: total cells with miR-34 induction, stronger effect = lower value
[27] = measured here: total cells without miR-34 induction
[28] = MELAS cybrid survival, CellTiter-Glo 48 h, stronger effect = higher value
[29] = Rieske KO mouse fibroblast survival, CellTiter-Glo 72 h

CC(=O)[C@]1(N)Cc2c(O)c3c(c(O)c2[C@@H](O[C@H]2C[C@H](O)[C@H](O)CO2)C1)C(=O)c1ccccc1C3=O
AC50 [1]: 16.6 µM (active) | AC50 [2]: 16.6 µM (active) | AC50 [3]: 20.9 µM (active) | AC50 [4]: 16.6 µM (active) | outcome [5]: inactive | inhibition ([6]; at 0.5 µM, stronger effect = higher value): -12.9% (inactive) | inhibition ([6]; measured here: combination with BGB IC20, at 0.005 µM): -16.8% | inhibition ([6]; measured here: combination with BGB IC40, at 0.005 µM): -30.9% | inhibition [6, 20]: -51.9% | inhibition ([6]; measured here: combination with cisplatin, at 0.5 µM, stronger effect = higher value): -19.4% | inhibition ([6]; measured here: combination with cisplatin, at 5 µM, stronger effect = higher value): 104% | inhibition ([7]; BGB combo, at 5 µM): 96.4% | inhibition ([7]; at 0.5 µM): -0.33% (inactive) | inhibition ([7]; cisplatin combo, at 5 µM): 97.3% | inhibition [7, 21]: 0.353% | inhibition [7, 22]: -4.83% | inhibition ([7]; single agent, at 5 µM): 98.2% | inhibition ([8]; BGB IC20 combo, at 0.005 µM): 2.76% | inhibition ([8]; BGB IC40 combo, at 0.005 µM): -3.55% | inhibition ([8]; BGB IC40 combo, at 0.05 µM): 86.2% | inhibition ([8]; at 0.5 µM): -21.5% (inactive) | inhibition ([8]; cisplatin combo, at 0.05 µM): 85.8% | inhibition ([8]; cisplatin combo, at 0.5 µM): -10.1% | inhibition ([8]; cisplatin combo, at 5 µM): -12.5% | inhibition ([8]; measured here: 5 uM single agent, at 5 µM): -13.2% | inhibition ([9]; at 0.5 µM): -7.63% (inactive) | inhibition [9, 20]: -7.53% | inhibition [9, 23]: -2.7% | inhibition ([9]; measured here: combination with cisplatin, at 5 µM): 81.1% | inhibition ([10]; at 0.5 µM): -1.28% (inactive) | inhibition ([10]; measured here: with BGB IC20, at 0.5 µM): 3.02% | inhibition ([10]; measured here: with BGB IC20, at 5 µM): 79.1% | inhibition ([10]; measured here: with cisplatin IC20, at 0.5 µM): -5.97% | inhibition ([10]; measured here: with cisplatin IC20, at 5 µM): 82.6% | inhibition ([10]; single agent, at 5 µM): 81.3% | inhibition ([11]; at 0.5 µM): -28.4% (inactive) | inhibition ([11]; measured here: combination with BGB at IC20, at 0.5 µM): -13.2% | inhibition ([11]; measured here: combination with cisplatin at IC20, at 0.5 µM): -55.8% | inhibition ([12]; at 0.5 µM): -4.21% (inactive) | inhibition ([12]; measured here: combo with BGB at IC20, at 0.5 µM): 5.01% | inhibition ([12]; measured here: combo with cisplatin at IC20, at 0.5 µM): -12.8% | inhibition ([13]; at 0.5 µM): 13.8% (inactive) | inhibition ([13]; measured here: inhibition with BGB combination, at 0.05 µM): -13.2% | inhibition ([13]; measured here: inhibition with cisplatin combination, at 0.05 µM): 8.23% | inhibition ([14]; at 0.5 µM): -0.11% (inactive) | inhibition ([14]; measured here: BGB combination, at 0.5 µM): -3.77% | inhibition ([14]; measured here: BGB combination, at 5 µM): 73.9% | inhibition ([14]; measured here: cisplatin combination, at 0.5 µM): -8.99% | inhibition ([14]; measured here: cisplatin combination, at 5 µM): 84% | inhibition ([15]; at 0.5 µM): 22.6% (inactive) | inhibition ([15]; cisplatin combination, at 0.5 µM): -12.8% | inhibition ([15]; cisplatin combination, at 5 µM): 84.4% | inhibition ([15]; measured here: BGB IC40 combination 0.05 uM, at 0.05 µM): -38.7% | inhibition ([15]; single agent, at 5 µM): 86.5% | inhibition ([16]; at 0.5 µM): 9% (inactive) | inhibition ([16]; cisplatin combo, at 5 µM): 89.6% | inhibition ([16]; measured here: BGB IC40 combination, at 0.05 µM): -27.7% | inhibition [16, 23]: 31.1% | inhibition ([16]; single agent, at 5 µM): 89.9% | inhibition ([17]; at 0.5 µM): 20% (inactive) | inhibition [17, 21]: -1.69% | inhibition [17, 22]: 29.7% | inhibition ([17]; single agent, at 0.05 µM): 22.1% | inhibition ([17]; single agent, at 5 µM): 90.1%

Cc1ccc(C(=O)Nc2ccc(CN3CCN(C)CC3)c(C(F)(F)F)c2)cc1C#Cc1cnc2[nH]ncc2c1
AC50 [1]: 0.0417 µM (active) | AC50 [2]: 0.0118 µM (active) | AC50 [3]: 0.0263 µM (active) | AC50 [4]: 0.468 µM (active) | IC50 [5]: 0.332 µM (active) | fold change [18, 24]: 0.928 (inactive) | fold change [18, 25]: 0.675 | cell count [18, 26]: 506 | cell count [18, 27]: 546 | z-score [19, 28]: 0.831 (inactive) | z-score [19, 29]: -6.34

Cc1ccc(NC(=O)c2ccc(CN3CC[C@H](N(C)C)C3)c(C(F)(F)F)c2)cc1Nc1nccc(-c2cncnc2)n1
AC50 [1]: 10.2 µM (active) | AC50 [2]: 14.4 µM (active) | AC50 [3]: 16.2 µM (active) | AC50 [4]: 11.5 µM (active) | outcome [5]: inactive

CCN1CCN(Cc2ccc(NC(=O)c3ccc(C)c(NC(=O)c4cncc(-c5cccs5)c4)c3)cc2C(F)(F)F)CC1
AC50 [1]: 5.9 µM (active) | AC50 [2]: 14.8 µM (active) | AC50 [3]: 1.05 µM (active) | AC50 [4]: 2.63 µM (active) | IC50 [5]: 4.17 µM (active)

CCOC(=O)CCNc1cc(N2CCc3ccccc3CC2)nc(-c2ccccn2)n1
AC50 [1]: 2.95 µM (active) | AC50 [2]: 3.32 µM (active) | AC50 [3]: 14.8 µM (active) | AC50 [4]: 5.25 µM (active) | IC50 [5]: 8.33 µM (active) | fold change [18, 24]: 0.698 (active) | fold change [18, 25]: 1.37 | cell count [18, 26]: 3830 | cell count [18, 27]: 5480 | z-score [19, 28]: -0.444 (inactive) | z-score [19, 29]: -0.225
